Source: PubChem BioAssay AID1159580 (chemical genetic matrix, 2015)
The whole screen tested about 5,500 compounds, of which about 2,000 (36%) were called active. Inconclusive results (about 18%) are left out. Cut-off read from the data, not from the text of the source: active = normalized growth mostly below about 0.91 (no sharp cut-off); inconclusive = no clear call, values can overlap the other calls; inactive = mostly above about 0.92. Some of the results follow.

Experiment: chemical genetic growth profiling, strain panel (AID 1159580);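 note: tested at 20 µM; growth read once vehicle control cultures reached saturation at 30 °C; 1 = growth at the plate median or of vehicle wells; lower values mean less growth of the strain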
Details: growth OD

Measured: normalized growth

c1ccc(OCCOc2ccccn2)nc1
inactive: S. cerevisiae deletion strains, locus YAL013W, strain DEP1, stronger effect = lower value 1.03 | S. cerevisiae deletion strains, locus YBR229C, strain ROT2, stronger effect = lower value 0.999 | S. cerevisiae deletion strains, locus YCL061C, strain MRC1, stronger effect = lower value 0.992 | S. cerevisiae deletion strains, locus YDL101C, strain DUN1, stronger effect = lower value 1.01 | S. cerevisiae deletion strains, locus YDL134C, strain PPH21, stronger effect = lower value 0.994 | S. cerevisiae deletion strains, locus YDR150W, strain NUM1, stronger effect = lower value 0.972 | S. cerevisiae deletion strains, locus YEL061C, strain CIN8, stronger effect = lower value 1 | S. cerevisiae deletion strains, locus YGR078C, strain PAC10, stronger effect = lower value 1 | S. cerevisiae deletion strains, locus YHR030C, strain SLT2, stronger effect = lower value 1.06 | S. cerevisiae deletion strains, locus YHR087W, strain rtc3, stronger effect = lower value 0.992 | S. cerevisiae deletion strains, locus YJR043C, strain POL32, stronger effect = lower value 0.995 | S. cerevisiae deletion strains, locus YJR075W, strain HOC1, stronger effect = lower value 1 | S. cerevisiae deletion strains, locus YKL190W, strain CNB1, stronger effect = lower value 0.998 | S. cerevisiae deletion strains, locus YLR039C, strain RIC1, stronger effect = lower value 0.999 | S. cerevisiae deletion strains, locus YLR058C, strain SHM2 (second series), stronger effect = lower value 0.996 | S. cerevisiae deletion strains, locus YLR085C, strain ARP6, stronger effect = lower value 1 | S. cerevisiae deletion strains, locus YLR262C, strain YPT6, stronger effect = lower value 1.05 | S. cerevisiae deletion strains, locus YML094W, strain GIM5, stronger effect = lower value 1.01 | S. cerevisiae deletion strains, locus YMR219W, strain ESC1, stronger effect = lower value 1.01 | S. cerevisiae deletion strains, locus YMR263W, strain SAP30, stronger effect = lower value 0.985 | S. cerevisiae deletion strains, locus YMR307W, strain GAS1, stronger effect = lower value 0.959 | S. cerevisiae deletion strains, locus YNL128W, strain TEP1, stronger effect = lower value 1 | S. cerevisiae deletion strains, locus YNL153C, strain GIM3, stronger effect = lower value 0.997 | S. cerevisiae deletion strains, locus YNL298W, strain CLA4 (second series), stronger effect = lower value 0.978 | S. cerevisiae deletion strains, locus YNL322C, strain KRE1, stronger effect = lower value 1.01 | S. cerevisiae deletion strains, locus YNR030W, strain Alg12, stronger effect = lower value 1 | S. cerevisiae deletion strains, locus YPL055C, strain LGE1, stronger effect = lower value 0.982 | S. cerevisiae deletion strains, locus YPL241C, strain CIN2, stronger effect = lower value 0.988 | S. cerevisiae deletion strains, locus YPR135W, strain CTF4, stronger effect = lower value 1.13 | S. cerevisiae strains, strain wild type, stronger effect = lower value 1
